A selection: hits, their analogues and other compounds. The true share with any hit is near 6%.
D1 antag – human D1 dopamine receptor antagonism; P21728; HEK293 TREx D1 cells, calcium flux, dopamine EC80; hits give low values; activity change, negative = inhibition, % at 10 µM; 360,000 compounds, 3.2% hits; in the data active = activity change below about -30%; also: % is scaled to controls: 0 for no effect and ±100 for the full control effect
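HEK293 T-REx cells expressing inducible, force-coupled D1 receptor; no-wash Ca dye, 30–90 min RT. Cmpd → 180 s read at 1 Hz → EC80 DA → 180 s read.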
D1 PAM – enhances dopamine response at the human D1 receptor | HEK293 TREx D1 cells, calcium flux, dopamine EC20 potentiation | potentiation, % at 10 µM | 360,000 compounds, 0.036% hits | AID 504651; in the data active = potentiation above about 30%; also: 0% is about no effect
DRD3 antagonist – D3 dopamine receptor (human) antagonism; 360,000 compounds, 2.5% hits; max response, negative = inhibition, %; P35462; D3R cells, DiscoveRx beta-arrestin luminescence, antagonist mode; hits give low values; in the data active = max response below about -50%; also: % is scaled to controls: 0 for no effect and ±100 for the full control effect
Target sequence (P35462 whole entry, looked up): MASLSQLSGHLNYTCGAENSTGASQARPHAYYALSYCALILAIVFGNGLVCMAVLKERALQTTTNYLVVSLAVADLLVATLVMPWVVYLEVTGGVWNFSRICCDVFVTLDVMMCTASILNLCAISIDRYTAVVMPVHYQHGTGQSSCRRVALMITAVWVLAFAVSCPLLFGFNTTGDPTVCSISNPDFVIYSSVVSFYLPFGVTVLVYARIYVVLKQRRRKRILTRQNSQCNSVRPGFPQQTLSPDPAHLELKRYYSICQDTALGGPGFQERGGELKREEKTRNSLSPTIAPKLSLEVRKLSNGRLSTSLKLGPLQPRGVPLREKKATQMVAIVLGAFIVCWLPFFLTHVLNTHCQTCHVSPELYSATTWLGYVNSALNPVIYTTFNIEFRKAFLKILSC
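Cells expressing the human receptor were seeded at 1500 cells/well, incubated overnight at 37 degrees C in 5% CO2, then exposed to library compounds with dopamine controls for 90 minutes at 37 degrees C before luminescent detection.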
D1 ag – agonists of human D1 dopamine receptor; 360,000 compounds, 1% hits; HEK293 T-REx D1 cells, calcium flux, agonist mode; AID 504660; P21728; activation, % at 2 µM; in the data active = activation above about 30%; also: 0% is about no effect
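Inducible HEK293 T-REx D1 cells, force-coupled to calcium signalling, were plated at 4000 cells/well with tetracycline and held overnight at 30 C. After no-wash calcium dye loading, compound-evoked calcium rise over 180 s flagged agonists.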
DRD3 agonist – D3 dopamine receptor (human) agonism | P35462 | 410,000 compounds, 0.58% hits | AID 652048 | D3R DiscoveRx beta-arrestin cells, luminescence, 90 min | max activation, %; in the data active = max activation above about 30%; also: 0% is about no effect
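Cells at 1500/well, incubated overnight, then treated with pinned compounds (dopamine as control) for 90 min at 37 degrees C. DiscoveRx reagent added for 30 - 60 minutes at room temperature; luminescence read.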
Numbers without * were called inactive.

Results for O=C(/C=C/NNC(=O)c1ccc(Br)cc1)c1ccccc1 ?
D1 antag: -13; D1 PAM: 8; DRD3 antagonist: -5; D1 ag: 2; DRD3 agonist: -17

How did CN(C)c1ccc(CNC(=O)CCn2c(=O)c3cccn3c3ccc(F)cc32)cc1 do in these assays?
D1 antag: -30*; D1 PAM: -2; D1 ag: 4; DRD3 agonist: 1

Results for COc1cc(SC)ccc1C(=O)NCCCn1ccnc1 ?
D1 antag: -10; D1 PAM: -3; DRD3 antagonist: 10; D1 ag: 1; DRD3 agonist: 2

How did COc1ccccc1OCC1CNC(=O)O1 (stereo not drawn) do in these assays?
DRD3 agonist: 0

What do the screens show for `Cn1c(Cn2nnc3ccccc32)nnc1SCC(=O)N1c2ccccc2CCc2ccccc21`?
D1 antag: 4; D1 PAM: 0; DRD3 antagonist: -20; D1 ag: 1; DRD3 agonist: -4

What do the screens show for `O=C(c1ccco1)N1CCN(Cc2cccc3ccccc23)CC1`?
D1 antag: -11; DRD3 antagonist: -14; D1 ag: 6; DRD3 agonist: 32*

Results for Cc1cccc2cc3c(N)c(C#N)sc3nc12 ?
D1 antag: -7; D1 PAM: 2; DRD3 antagonist: 15; D1 ag: 12; DRD3 agonist: 0

How did CC(=O)Nc1ccccc1C(=O)C(=O)Nc1cccc(C(=O)N2CC(C)CC(C)C2)c1 (stereo not drawn) do in these assays?
D1 antag: -1; D1 PAM: -2; DRD3 antagonist: 12; D1 ag: -2; DRD3 agonist: 3

Results for Cc1nn(-c2ccccc2)c2sc(C(=O)Nc3ccccc3Br)cc12 ?
D1 antag: 19; D1 PAM: -5; D1 ag: 8; DRD3 agonist: 15

Results for Cc1ccc2c(c1)N(C(=O)CCC(=O)NC1CCN(Cc3ccccc3)CC1)CC(C)O2 (stereo not drawn) ?
D1 antag: -2; D1 PAM: -6; DRD3 antagonist: -30; D1 ag: 3; DRD3 agonist: -16

Results for O=C(CSc1ccccn1)Nc1ccc(Cl)c([N+](=O)[O-])c1 ?
D1 antag: -34*; D1 PAM: -5; DRD3 antagonist: -15; D1 ag: 8; DRD3 agonist: -1

Results for COc1cc2c(cc1OC)CN(Cc1ccc(OC)c(C)c1OC)CC2 ?
D1 antag: -2; D1 PAM: -2; DRD3 antagonist: -77*; D1 ag: 7; DRD3 agonist: -7

How did COc1ccccc1-c1ccc(/C=C2\C=CC(=O)O2)o1 do in these assays?
D1 antag: -5; D1 PAM: 5; DRD3 antagonist: -8; D1 ag: 292*; DRD3 agonist: -6

Results for O=C(NCc1cccc(Cl)c1)c1cccc(C(F)(F)F)c1 ?
D1 antag: -33*; D1 PAM: -9; DRD3 antagonist: -15; D1 ag: 2; DRD3 agonist: 1

How did COc1ccc(CCCc2nnc(SCC(=O)Nc3ccc(OC)cc3)o2)cc1 do in these assays?
D1 antag: -5; D1 PAM: 0; DRD3 antagonist: -14; D1 ag: -1; DRD3 agonist: 0

What do the screens show for `CS(=O)(=O)N1CCN(C/C=C/c2ccccc2)CC1`?
D1 antag: -4; D1 PAM: -8; DRD3 antagonist: -7; D1 ag: 2; DRD3 agonist: 3

What do the screens show for `CC1(C)S[C@@H]2C(C(=O)OCc3ccccc3)NC(=O)N2C1C(=O)OCc1ccccc1` (stereo partly drawn)?
DRD3 antagonist: -23; DRD3 agonist: 6

What do the screens show for `COc1ccc(C(CNC(=O)CCNC(=O)c2ccc(Br)cc2)N2CCOCC2)cc1` (stereo not drawn)?
D1 antag: 15; D1 PAM: -2; DRD3 antagonist: -3; D1 ag: -1; DRD3 agonist: -2

How did CCn1c(-c2c(Cl)c(C)nn2C)n[nH]c1=S do in these assays?
D1 antag: 48; D1 PAM: -1; DRD3 antagonist: inconclusive; D1 ag: 39*; DRD3 agonist: -1

What do the screens show for `S=C(NCc1ccccc1)Nc1ccncc1`?
D1 antag: -56*; D1 PAM: -17; DRD3 antagonist: 9; D1 ag: 8; DRD3 agonist: 16

Results for CC(C)n1cnnc1SCC(=O)Nc1ccc(N2CCCCC2)cc1 ?
D1 antag: -15; D1 PAM: -12; DRD3 antagonist: 4; D1 ag: 0; DRD3 agonist: 2

Results for COc1ccccc1C(=O)N1CCN(Cc2cc(=O)oc3cc(C)ccc23)CC1 ?
D1 antag: -8; D1 PAM: -3; D1 ag: 0; DRD3 agonist: 9

What do the screens show for `Nc1c(C(=O)N/N=C/c2cccnc2)oc2nc(-c3ccco3)cc(-c3ccco3)c12`?
D1 antag: -31*; D1 PAM: -3; DRD3 antagonist: 43; D1 ag: 4; DRD3 agonist: 10

How did COC(C(=O)Nc1ccnn1C1CCN(Cc2cnn(C(C)C)c2)CC1)c1ccccc1 (stereo not drawn) do in these assays?
D1 antag: 6; D1 PAM: -7; DRD3 antagonist: -6; D1 ag: 3; DRD3 agonist: 1

What do the screens show for `O=C(COC(=O)c1c[nH]c(=O)[nH]c1=O)Nc1ccccc1Br`?
D1 antag: 20; D1 PAM: 1; DRD3 antagonist: 6; D1 ag: 0; DRD3 agonist: -2

How did COc1ccc(CNCCc2ccc(Cl)cc2)cc1OCc1ccccc1 do in these assays?
D1 antag: -19; D1 PAM: -3; DRD3 antagonist: 0; D1 ag: 58*; DRD3 agonist: -11

What do the screens show for `COc1ccccc1NC(=O)c1c(NC(=O)COc2ccccc2)sc2c1CCCCC2`?
D1 antag: 4; D1 PAM: -2; D1 ag: 0; DRD3 agonist: -8

What do the screens show for `Cc1cccc(OCC(=O)O/N=C(\N)c2ccc(Cl)cc2)c1`?
D1 antag: -43*; D1 PAM: 0; DRD3 antagonist: -5; D1 ag: -1; DRD3 agonist: 2

What do the screens show for `O=C(COC(=O)CCc1nc2ccccc2s1)Nc1ccc(S(=O)(=O)N2CCOCC2)cc1`?
D1 antag: -3; D1 PAM: 1; DRD3 antagonist: 6; D1 ag: 4; DRD3 agonist: 0

What do the screens show for `CCNc1ccc(C(=O)OCC(=O)NCc2ccccc2Cl)cc1[N+](=O)[O-]`?
D1 antag: -88*; D1 PAM: -1; DRD3 antagonist: 3; D1 ag: 2; DRD3 agonist: 5

What do the screens show for `COc1ccccc1CC(=O)Nc1cccc(S(=O)(=O)N2CCOCC2)c1`?
D1 antag: -21; D1 PAM: -2; DRD3 antagonist: -13; D1 ag: 2; DRD3 agonist: 0
